# Data: PubChem BioAssay (EPA / NIEHS)
# Inconclusive results are not listed. Activity calls are given as the source filed them. The calls were made as follows: active = hit-call score of the fitted dose curve at least 0.9, where 1 is the maximum; inconclusive = response in the unintended direction; inactive = score below 0.9.
# What was measured:
# [1] = molecular target: Collagenase 3 (Homo sapiens) (UniProt P45452); experiment: NVS_ENZ_hMMP13: NovaScreen (NVS) Enzymatic Assay for human Matrix Metalloproteinase-13 (MMP13) (AID 2283182)
# In short: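 Recombinant MMP13 cleaving fluorescent substrate, cell-free, measured 1 h after dosing. Primary duplicate screen at 25 uM; actives tested in concentration-response up to 50 uM; loss of signal relative to DMSO.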
# [2] = molecular target: human Esterase Plasma (ES), BCHE (gene 590) (UniProt P06276); experiment: NVS_ENZ_hES: NovaScreen (NVS) Enzymatic Assay for human Esterase Plasma (ES) (AID 2283157)
# Chain of human Esterase Plasma (ES), BCHE (gene 590) (P06276 whole entry, looked up): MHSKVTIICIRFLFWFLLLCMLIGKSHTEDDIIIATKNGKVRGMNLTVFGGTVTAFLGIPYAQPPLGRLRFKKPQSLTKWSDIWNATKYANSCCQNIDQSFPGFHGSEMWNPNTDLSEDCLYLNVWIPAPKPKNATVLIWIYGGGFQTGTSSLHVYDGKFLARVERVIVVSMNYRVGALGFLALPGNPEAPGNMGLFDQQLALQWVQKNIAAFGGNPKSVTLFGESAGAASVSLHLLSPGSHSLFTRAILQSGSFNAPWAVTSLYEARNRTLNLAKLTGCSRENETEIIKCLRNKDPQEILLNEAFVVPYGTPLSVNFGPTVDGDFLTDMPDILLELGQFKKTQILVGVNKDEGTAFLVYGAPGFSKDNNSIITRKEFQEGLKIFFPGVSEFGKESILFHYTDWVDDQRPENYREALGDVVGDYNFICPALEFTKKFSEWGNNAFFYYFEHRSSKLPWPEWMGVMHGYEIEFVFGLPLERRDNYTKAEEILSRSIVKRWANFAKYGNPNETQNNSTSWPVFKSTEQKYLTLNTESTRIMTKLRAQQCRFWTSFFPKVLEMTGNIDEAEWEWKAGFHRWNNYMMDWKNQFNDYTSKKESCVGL
# In short: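 Cell-free enzyme assay using esterase extracted from human plasma; colorimetric absorbance read 0.25 hour after dosing. Single-concentration duplicate screen at 25 uM, then concentration-response up to 50 uM; loss of signal scored against DMSO baseline.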
# [3] = molecular target: human Janus Kinase 2 (Jak2), JAK2 (gene 3717) (UniProt O60674); experiment: NVS_ENZ_hJak2: NovaScreen (NVS) Enzymatic Assay for human Janus Kinase 2 (Jak2) (AID 2283169)
# Chain of human Janus Kinase 2 (Jak2), JAK2 (gene 3717) (O60674 whole entry, looked up): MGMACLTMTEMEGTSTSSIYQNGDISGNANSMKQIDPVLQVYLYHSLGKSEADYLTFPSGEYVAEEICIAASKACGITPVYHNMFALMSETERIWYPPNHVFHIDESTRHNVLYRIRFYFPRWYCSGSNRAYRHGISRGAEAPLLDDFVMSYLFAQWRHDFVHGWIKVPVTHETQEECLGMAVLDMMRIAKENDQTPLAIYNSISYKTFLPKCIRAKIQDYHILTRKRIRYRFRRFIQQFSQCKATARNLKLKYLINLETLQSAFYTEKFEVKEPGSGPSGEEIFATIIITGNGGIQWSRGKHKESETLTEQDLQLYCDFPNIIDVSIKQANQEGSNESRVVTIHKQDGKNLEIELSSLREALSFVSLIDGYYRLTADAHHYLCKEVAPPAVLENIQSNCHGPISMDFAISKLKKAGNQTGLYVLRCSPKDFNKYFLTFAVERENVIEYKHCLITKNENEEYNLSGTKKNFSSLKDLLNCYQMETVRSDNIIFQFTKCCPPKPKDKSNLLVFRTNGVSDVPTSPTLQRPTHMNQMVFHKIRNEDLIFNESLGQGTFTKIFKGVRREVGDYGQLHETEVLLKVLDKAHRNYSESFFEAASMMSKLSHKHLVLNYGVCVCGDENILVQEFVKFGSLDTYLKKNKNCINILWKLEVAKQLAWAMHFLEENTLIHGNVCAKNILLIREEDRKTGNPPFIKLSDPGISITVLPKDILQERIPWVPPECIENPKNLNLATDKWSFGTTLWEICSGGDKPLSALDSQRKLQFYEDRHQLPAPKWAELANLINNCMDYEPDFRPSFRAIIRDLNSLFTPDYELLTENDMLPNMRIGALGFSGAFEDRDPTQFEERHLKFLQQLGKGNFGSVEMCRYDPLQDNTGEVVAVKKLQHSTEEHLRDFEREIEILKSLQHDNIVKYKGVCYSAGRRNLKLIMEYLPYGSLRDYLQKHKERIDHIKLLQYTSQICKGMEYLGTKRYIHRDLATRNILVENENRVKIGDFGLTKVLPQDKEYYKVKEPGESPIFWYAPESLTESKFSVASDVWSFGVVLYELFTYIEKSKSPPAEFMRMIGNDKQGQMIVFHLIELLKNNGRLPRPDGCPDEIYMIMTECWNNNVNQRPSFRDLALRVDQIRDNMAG
# In short: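 Cell-free recombinant human JAK2 enzyme activity assay, fluorescence/electrophoretic mobility shift read 1 h after dosing. Screened in duplicate at 25 uM, then concentration-response up to 50 uM; activity as signal loss relative to DMSO.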
# [4] = molecular target: Histone deacetylase 3 (Homo sapiens) (UniProt O15379); experiment: NVS_ENZ_hHDAC3: NovaScreen (NVS) Enzymatic Assay for human Histone Deacetylase 3 (HDAC3) (AID 2283163)
# Chain of Histone deacetylase 3 (Homo sapiens) (O15379 whole entry, looked up): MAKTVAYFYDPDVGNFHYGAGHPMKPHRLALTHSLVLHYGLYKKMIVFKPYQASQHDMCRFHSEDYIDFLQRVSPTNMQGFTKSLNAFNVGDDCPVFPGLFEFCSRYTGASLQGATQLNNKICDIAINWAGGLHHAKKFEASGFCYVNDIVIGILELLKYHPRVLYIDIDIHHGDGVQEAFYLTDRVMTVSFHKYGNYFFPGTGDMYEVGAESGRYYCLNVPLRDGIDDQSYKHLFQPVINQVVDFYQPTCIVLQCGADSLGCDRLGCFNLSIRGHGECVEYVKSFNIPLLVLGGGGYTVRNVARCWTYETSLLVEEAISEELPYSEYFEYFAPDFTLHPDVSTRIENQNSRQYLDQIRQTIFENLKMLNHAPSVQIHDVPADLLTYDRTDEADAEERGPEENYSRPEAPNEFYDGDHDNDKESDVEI
# In short: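 Recombinant human HDAC3 with fluorescent substrate, 1 h after dosing; product separated from substrate by electrophoretic mobility shift and read by fluorescence. Primary screen at 25 uM in duplicate; actives (e.g. ≥30% inhibition) retested in concentration-response up to 50 uM.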
# [5] = molecular target: Glycogen synthase kinase-3 beta (Homo sapiens) (UniProt P49841); experiment: NVS_ENZ_hGSK3b: NovaScreen (NVS) Enzymatic Assay for human Glycogen Synthase Kinase-3 beta (GSK3b) (AID 2283165)
# Chain of Glycogen synthase kinase-3 beta (Homo sapiens) (P49841 whole entry, looked up): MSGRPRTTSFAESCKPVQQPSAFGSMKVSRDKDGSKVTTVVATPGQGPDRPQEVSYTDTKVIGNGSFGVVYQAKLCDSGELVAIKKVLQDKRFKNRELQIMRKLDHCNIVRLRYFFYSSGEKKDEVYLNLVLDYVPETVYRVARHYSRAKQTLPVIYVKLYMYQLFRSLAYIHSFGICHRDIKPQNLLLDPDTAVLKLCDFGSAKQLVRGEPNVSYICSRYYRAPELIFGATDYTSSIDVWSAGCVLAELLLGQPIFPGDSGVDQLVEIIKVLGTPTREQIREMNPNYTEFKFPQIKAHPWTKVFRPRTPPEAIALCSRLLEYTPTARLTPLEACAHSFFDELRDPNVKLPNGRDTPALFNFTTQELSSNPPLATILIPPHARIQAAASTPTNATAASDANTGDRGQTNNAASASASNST
# In short: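 Recombinant enzyme with specific fluorescent substrate, 1 h, product separated by electrophoretic mobility shift. Primary duplicate screen at 25 uM; actives (e.g. 30% inhibition) followed in singleton concentration-response to 50 uM. Signal loss fitted versus DMSO.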
# [6] = molecular target: human MAP Kinase-Activated Protein Kinase 2 (MAPKAPK2), MAPKAPK2 (gene 9261) (UniProt P49137); experiment: NVS_ENZ_hMAPKAPK2: NovaScreen (NVS) Enzymatic Assay for human MAP Kinase-Activated Protein Kinase 2 (MAPKAPK2) (AID 2283178)
# Chain of human MAP Kinase-Activated Protein Kinase 2 (MAPKAPK2), MAPKAPK2 (gene 9261) (P49137 whole entry, looked up): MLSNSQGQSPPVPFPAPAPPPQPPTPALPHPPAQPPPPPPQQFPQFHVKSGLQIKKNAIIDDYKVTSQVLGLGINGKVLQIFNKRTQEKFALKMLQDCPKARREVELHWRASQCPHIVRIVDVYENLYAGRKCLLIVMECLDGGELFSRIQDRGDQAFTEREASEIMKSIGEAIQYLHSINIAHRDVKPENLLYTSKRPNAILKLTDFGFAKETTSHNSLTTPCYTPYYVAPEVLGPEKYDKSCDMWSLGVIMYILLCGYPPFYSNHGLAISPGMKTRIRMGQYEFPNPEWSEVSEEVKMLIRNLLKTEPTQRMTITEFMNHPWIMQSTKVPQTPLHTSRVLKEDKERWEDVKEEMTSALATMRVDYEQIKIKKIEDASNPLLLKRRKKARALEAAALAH
# In short: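 Cell-free recombinant human MAPKAPK2 activity measured by fluorescence with electrophoretic mobility shift separation of substrate and product, 1 hr after dosing. Loss of signal versus DMSO; primary screen at 25 uM, concentration-response up to 50 uM.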
# [7] = molecular target: human Elastase, ELANE (gene 1991) (UniProt P08246); experiment: NVS_ENZ_hElastase: NovaScreen (NVS) Enzymatic Assay for human Elastase (AID 2283153)
# Chain of human Elastase, ELANE (gene 1991) (P08246 whole entry, looked up): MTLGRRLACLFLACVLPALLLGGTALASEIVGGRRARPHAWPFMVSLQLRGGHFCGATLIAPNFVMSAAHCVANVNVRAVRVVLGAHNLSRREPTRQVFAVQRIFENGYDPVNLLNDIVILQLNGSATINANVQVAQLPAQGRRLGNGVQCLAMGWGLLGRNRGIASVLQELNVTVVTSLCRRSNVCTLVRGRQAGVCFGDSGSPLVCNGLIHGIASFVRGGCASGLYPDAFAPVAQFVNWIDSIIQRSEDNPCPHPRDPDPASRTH
# In short: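 Cell-free elastase from human neutrophils, 1.5 h after dosing, activity read by absorbance. Primary screen in duplicate at 25 uM; hits (e.g., 30% inhibition) rerun in singleton concentration-response up to 50 uM, fitted versus DMSO.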
smiles,measurement,setting,value
c1cc(-c2ccncc2)ccn1,outcome,[1],inactive
CCOC(=O)C(C)(C)Oc1ccc(Cl)cc1,outcome,[2],inactive
same,outcome,[3],inactive
CC(C)(C)c1cc(O)c(C(C)(C)C)cc1O,outcome,[2],inactive
CN1CCN(Cc2cc(-c3ccc4[nH]c(=O)oc4c3)co2)[C@@H](c2ccc(F)cc2)C1,AC50,[2],9.48 µM (active)
same,AC50,[1],7.74 µM (active)
CC(C)c1ccc(C(=O)N=C(N)N)cc1S(C)(=O)=O,outcome,[4],inactive
same,outcome,[5],inactive
same,outcome,[6],inactive
Cc1cc(=O)[nH]c(=S)[nH]1,outcome,[2],inactive
Nc1nc(N)c2nc(CNc3ccc(C(=O)N[C@@H](CCC(=O)O)C(=O)O)cc3)cnc2n1,outcome,[7],inactive
same,outcome,[2],inactive
same,AC50,[3],21.9 µM (active)
CCCCCCCCCCO,outcome,[5],inactive
CN[C@H]1CC[C@@H](c2ccc(Cl)c(Cl)c2)c2ccc(S(N)(=O)=O)cc21,AC50,[1],2.36 µM (active)
NC(=O)Cn1c(=O)cc(CCN2CCN(c3nccc4sccc34)CC2)c2ccc(F)cc21,AC50,[2],13 µM (active)
same,outcome,[5],inactive
NCC1(Cc2noc(=O)[nH]2)CCCCC1,outcome,[2],inactive
